# From the supplement of paper PMC10849652
# Targets with a hit are over-represented here; the source holds about 8,800 in all. About 0.5% of all pairs of compound and target were hits. Unmarked numbers belong to inactive results.
# Compound: CN1CCC(CNc2ccc3ncc(-c4cccc(OC(F)(F)F)c4)n3n2)CC1
# Assay: log2 fold change, soluble protein after heating vs DMSO (PISA); higher = thermal stabilisation; K562 lysate, 10 uM; active = over 0.2 and 3.5 SD of the protein, either way, in both replicates (recomputed)
# In short: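 The values are log-two fold changes in thermal stability compared with solvent controls and come from duplicates. They were obtained by TMTpro 16plex LC-MS/MS, with channel sums equalised, on the supernatant after 21,000xg for 90 min. That supernatant came from crude K562 extract at 1 mg/mL protein treated with 10 μM compound for 30 min, heated for 3 min across 48°C-58°C, pooled and brought to 0.5% NP-40 at 4°C.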
# Sequence of UniProt P49757 (P49757 whole entry, looked up): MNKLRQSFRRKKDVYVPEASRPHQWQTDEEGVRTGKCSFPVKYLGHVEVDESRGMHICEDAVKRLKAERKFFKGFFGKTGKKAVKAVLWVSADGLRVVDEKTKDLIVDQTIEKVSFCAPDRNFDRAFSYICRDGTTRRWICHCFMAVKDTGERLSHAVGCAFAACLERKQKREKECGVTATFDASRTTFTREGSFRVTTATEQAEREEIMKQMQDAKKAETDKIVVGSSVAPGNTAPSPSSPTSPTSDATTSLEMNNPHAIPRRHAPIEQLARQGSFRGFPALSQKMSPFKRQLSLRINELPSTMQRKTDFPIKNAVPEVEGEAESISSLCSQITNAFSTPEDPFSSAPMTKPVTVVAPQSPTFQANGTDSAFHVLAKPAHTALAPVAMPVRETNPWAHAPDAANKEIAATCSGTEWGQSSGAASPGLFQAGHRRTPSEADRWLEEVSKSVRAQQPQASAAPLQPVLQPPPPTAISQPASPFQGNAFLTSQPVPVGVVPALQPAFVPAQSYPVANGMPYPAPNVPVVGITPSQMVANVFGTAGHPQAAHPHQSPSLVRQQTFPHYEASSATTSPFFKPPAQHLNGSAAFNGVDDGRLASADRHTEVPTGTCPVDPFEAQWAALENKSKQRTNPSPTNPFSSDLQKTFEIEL
# Sequence of UniProt Q13469 (Q13469 whole entry, looked up): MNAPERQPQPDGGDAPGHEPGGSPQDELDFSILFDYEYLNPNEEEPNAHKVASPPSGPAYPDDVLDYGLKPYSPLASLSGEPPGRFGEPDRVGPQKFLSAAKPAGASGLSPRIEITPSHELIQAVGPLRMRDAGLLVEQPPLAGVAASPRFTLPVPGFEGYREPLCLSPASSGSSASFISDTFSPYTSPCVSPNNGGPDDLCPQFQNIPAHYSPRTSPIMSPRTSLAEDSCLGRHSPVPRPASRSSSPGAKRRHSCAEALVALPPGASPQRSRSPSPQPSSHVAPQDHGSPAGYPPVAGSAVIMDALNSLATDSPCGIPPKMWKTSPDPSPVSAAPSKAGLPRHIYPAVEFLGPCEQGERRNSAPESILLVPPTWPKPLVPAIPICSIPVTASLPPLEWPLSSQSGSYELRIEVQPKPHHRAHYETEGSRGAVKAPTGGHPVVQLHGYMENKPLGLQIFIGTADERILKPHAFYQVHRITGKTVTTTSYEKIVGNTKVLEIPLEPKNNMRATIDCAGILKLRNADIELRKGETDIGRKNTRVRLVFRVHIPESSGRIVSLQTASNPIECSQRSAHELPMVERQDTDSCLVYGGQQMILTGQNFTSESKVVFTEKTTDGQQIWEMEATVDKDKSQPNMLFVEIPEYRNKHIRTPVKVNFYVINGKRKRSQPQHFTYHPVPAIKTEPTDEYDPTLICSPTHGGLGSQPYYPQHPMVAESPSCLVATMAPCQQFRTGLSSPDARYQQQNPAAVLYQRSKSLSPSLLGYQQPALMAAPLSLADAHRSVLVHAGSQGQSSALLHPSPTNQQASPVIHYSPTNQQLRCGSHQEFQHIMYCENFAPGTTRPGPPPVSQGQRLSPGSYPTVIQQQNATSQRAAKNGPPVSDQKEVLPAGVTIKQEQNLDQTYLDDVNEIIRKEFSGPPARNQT
# Sequence of UniProt Q147X3 (Q147X3 whole entry, looked up): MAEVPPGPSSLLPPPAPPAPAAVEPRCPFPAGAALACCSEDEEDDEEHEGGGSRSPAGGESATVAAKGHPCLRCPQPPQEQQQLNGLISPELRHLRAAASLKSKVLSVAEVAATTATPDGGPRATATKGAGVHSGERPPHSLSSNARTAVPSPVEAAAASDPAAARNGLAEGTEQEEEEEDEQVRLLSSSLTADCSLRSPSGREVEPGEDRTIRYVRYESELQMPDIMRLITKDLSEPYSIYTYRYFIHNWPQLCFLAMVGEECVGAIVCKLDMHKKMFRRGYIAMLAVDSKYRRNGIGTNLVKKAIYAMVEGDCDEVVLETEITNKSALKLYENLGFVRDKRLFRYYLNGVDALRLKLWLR
# Sequence of UniProt Q8TDX7 (Q8TDX7 whole entry, looked up): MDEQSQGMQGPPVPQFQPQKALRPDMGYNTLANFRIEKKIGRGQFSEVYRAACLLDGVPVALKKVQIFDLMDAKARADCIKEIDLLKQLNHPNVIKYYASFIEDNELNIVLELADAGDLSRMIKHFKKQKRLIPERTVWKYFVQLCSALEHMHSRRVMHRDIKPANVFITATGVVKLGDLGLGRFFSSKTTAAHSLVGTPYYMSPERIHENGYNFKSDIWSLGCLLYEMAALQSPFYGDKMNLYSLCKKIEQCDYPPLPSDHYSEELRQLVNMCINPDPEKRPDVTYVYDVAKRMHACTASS
# Sequence of UniProt P21359 (P21359 whole entry, looked up): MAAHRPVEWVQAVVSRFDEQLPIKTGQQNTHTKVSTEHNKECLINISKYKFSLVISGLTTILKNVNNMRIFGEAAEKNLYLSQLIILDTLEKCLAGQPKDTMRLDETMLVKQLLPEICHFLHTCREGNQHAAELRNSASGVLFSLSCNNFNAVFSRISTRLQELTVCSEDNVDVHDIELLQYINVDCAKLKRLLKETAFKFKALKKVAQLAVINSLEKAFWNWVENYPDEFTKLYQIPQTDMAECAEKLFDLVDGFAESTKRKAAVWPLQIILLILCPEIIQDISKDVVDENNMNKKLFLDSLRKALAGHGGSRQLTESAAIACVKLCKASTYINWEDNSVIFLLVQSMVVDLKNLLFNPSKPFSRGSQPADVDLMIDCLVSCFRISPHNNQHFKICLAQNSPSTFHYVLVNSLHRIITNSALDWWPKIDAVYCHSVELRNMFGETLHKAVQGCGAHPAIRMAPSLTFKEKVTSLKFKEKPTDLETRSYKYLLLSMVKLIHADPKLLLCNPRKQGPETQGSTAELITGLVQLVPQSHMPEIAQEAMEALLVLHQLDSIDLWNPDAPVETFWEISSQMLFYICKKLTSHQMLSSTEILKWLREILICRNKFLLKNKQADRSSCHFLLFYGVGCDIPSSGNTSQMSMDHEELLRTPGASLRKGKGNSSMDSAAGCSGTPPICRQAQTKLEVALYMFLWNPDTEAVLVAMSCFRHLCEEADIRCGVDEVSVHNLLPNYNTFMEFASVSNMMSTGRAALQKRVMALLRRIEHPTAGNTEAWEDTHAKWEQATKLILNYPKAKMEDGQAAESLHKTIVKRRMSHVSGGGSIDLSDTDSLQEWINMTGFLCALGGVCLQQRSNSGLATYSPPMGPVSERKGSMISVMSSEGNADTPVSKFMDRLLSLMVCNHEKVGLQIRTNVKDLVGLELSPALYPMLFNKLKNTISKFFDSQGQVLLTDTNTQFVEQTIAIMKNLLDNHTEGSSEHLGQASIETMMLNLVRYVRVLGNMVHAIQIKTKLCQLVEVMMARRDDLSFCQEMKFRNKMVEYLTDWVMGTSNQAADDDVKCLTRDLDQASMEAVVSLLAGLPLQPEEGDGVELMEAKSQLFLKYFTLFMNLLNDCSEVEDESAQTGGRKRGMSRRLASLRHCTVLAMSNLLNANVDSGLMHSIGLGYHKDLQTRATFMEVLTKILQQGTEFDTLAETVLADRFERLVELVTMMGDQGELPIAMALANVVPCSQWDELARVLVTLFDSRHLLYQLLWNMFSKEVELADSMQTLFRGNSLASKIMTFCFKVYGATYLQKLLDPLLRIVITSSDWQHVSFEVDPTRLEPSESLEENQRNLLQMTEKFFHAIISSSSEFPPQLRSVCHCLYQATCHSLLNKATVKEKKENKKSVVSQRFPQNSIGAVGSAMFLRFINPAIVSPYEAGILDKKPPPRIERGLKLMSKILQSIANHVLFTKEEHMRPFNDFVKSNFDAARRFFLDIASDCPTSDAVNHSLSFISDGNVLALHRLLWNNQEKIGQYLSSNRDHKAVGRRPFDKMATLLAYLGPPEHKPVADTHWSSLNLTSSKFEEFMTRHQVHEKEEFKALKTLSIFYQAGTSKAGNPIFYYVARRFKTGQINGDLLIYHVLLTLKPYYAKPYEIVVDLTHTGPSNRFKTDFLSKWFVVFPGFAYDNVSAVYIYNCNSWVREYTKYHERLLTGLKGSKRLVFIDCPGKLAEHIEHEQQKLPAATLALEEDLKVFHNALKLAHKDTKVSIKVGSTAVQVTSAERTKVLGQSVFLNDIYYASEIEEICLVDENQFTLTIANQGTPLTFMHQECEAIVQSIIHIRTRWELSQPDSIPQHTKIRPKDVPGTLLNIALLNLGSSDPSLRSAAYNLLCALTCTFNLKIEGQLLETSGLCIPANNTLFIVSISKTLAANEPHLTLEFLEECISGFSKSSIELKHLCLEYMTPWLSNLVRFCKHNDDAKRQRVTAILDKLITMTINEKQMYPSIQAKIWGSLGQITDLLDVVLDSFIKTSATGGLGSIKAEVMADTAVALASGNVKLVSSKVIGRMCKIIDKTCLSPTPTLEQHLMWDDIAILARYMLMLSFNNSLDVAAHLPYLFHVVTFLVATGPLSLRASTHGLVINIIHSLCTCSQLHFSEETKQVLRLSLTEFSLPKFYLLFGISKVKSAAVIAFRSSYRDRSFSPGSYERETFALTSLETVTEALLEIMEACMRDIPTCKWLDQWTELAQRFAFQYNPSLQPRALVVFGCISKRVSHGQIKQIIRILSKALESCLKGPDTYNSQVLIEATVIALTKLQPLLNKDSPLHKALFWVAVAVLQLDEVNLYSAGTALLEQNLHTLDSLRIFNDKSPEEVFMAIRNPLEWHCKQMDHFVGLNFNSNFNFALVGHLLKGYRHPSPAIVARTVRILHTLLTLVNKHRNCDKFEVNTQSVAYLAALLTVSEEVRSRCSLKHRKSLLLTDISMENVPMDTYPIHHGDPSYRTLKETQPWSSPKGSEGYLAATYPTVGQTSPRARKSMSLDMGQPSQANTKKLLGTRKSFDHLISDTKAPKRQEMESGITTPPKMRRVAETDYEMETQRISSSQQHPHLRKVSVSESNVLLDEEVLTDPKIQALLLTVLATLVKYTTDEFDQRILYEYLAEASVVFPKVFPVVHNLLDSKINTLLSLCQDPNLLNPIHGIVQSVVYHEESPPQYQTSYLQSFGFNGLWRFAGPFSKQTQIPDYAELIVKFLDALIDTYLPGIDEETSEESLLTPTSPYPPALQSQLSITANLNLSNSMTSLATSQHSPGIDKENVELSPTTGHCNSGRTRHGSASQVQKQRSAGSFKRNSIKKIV
row,Target,log2 fold change
1,ORC2 (UniProt Q13416),-0.085
2,NIPSNAP3A (UniProt Q9UFN0),-0.213
3,N6AMT1 (UniProt Q9Y5N5),-0.048
4,OTUD7B (UniProt Q6GQQ9),-0.042
5,MSH2 (UniProt P43246),-0.055
6,MRPL53 (UniProt Q96EL3),-0.019
7,NFKBIE (UniProt O00221),-0.045
8,NCAPH2 (UniProt Q6IBW4),0.02
9,MRPS18A isoform 2 (UniProt Q9NVS2),-0.121
10,NOB1 (UniProt Q9ULX3),-0.102
11,NCAPG2 (UniProt Q86XI2),0.074
12,NUMB (UniProt P49757),-0.061
13,OARD1 (UniProt Q9Y530),-0.034
14,NF1 (UniProt P21359),-0.041
15,NTMT1 (UniProt Q9BV86),-0.101
16,MYD88 isoform 6 (UniProt Q99836),-0.013
17,NUSAP1 (UniProt Q9BXS6),0.189
18,MVB12A (UniProt Q96EY5),-0.001

row,Target,log2 fold change
1,NAT1 (UniProt P18440),-0.014
2,MSH3 (UniProt P20585),0.031
3,NCK1 (UniProt P16333),-0.05
4,NGLY1 (UniProt Q96IV0),-0.02
5,NOA1 (UniProt Q8NC60),0.028
6,NUB1 (UniProt Q9Y5A7),-0.048
7,NAA30 (UniProt Q147X3),0.043
8,NUDT5 (UniProt Q9UKK9),0.27 (active)
9,NOSIP (UniProt Q9Y314),0.016
10,MTFP1 (UniProt Q9UDX5),0.041
11,NFATC1 (UniProt O95644),0.064
12,MYOM1 (UniProt P52179),0.088
13,MTCH2 (UniProt Q9Y6C9),0.014
14,PAK1 (UniProt Q13153),0.06
15,NFATC2 (UniProt Q13469),-0.002
16,NOC2L (UniProt Q9Y3T9),-0.016
17,NEK7 (UniProt Q8TDX7),0.041
